# Test results as given in publication PMC8384837, “Expanding the binding specificity for RNA recognition by a PUF domain”.
# Assays:
# Experiment in all cases: yeast three-hybrid, YBZ-1, SC-Leu-His + 0.5 mM 3-AT, 4 days
# Conditions in all cases: tags: N-Gal4 AD-HA kept; label: inside an RPR1-promoter hybrid RNA with tandem MS2 sites; ssRNA
# [1] = molecular target: PUM1 PUF domain R4-MNV (Homo sapiens, UniProt Q14671 828-1176, N971M;H972N;Q975V)
# Method in brief: (§1)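 A centromeric plasmid in strain YBZ-1 co-expressed Pumilio-1 PUF domain libraries, randomized at the three base-contacting residues of each repeat, with matching RNA elements; the strain carries a LexA–MS2 coat fusion and a HIS3 reporter. After four days on SC-Leu (input) or SC-Leu-His + 0.5 mM 3-AT (selection), the repeat regions were PCR-amplified and Illumina-sequenced. The interaction score is the log change in variant frequency from input to selection, using log2 and a pseudocount of 1 where absent.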
# [2] = molecular target: PUM1 PUF domain R4-YFG (Homo sapiens, UniProt Q14671 828-1176, N971Y;H972F;Q975G)
# Method in brief: as §1
# [3] = molecular target: PUM1 PUF domain R5-DYG (Homo sapiens, UniProt Q14671 828-1176, C1007D;R1008Y;Q1011G)
# Method in brief: as §1
# [4] = molecular target: PUM1 PUF domain R3-VRC (Homo sapiens, UniProt Q14671 828-1176, C935V;Q939C)
# Method in brief: as §1
# [5] = molecular target: T1, PUM1 PUF domain R6-KFG (Homo sapiens, UniProt Q14671 828-1176, N1043K;Y1044F;Q1047G)
# T1 sequence: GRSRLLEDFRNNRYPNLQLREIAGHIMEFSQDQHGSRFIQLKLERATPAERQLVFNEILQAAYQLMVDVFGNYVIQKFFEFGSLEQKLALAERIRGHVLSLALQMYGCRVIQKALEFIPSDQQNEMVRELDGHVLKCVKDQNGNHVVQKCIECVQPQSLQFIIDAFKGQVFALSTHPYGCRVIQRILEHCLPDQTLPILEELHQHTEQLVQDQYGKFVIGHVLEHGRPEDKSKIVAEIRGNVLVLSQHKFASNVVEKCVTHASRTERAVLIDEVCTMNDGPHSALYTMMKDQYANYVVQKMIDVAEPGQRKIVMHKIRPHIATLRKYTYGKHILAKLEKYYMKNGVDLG
# Method in brief: as §1
# [6] = molecular target: PUM1 PUF domain R3-IRC (Homo sapiens, UniProt Q14671 828-1176, C935I;Q939C)
# Method in brief: as §1
# [7] = molecular target: PUM1 PUF domain R1-NWR (Homo sapiens, UniProt Q14671 828-1176, S863N;R864W;Q867R)
# Method in brief: as §1
# [8] = molecular target: PUM1 PUF domain R8-PWK (Homo sapiens, UniProt Q14671 828-1176, N1122P;Y1123W;Q1126K)
# Method in brief: as §1
sequence,measurement,setting,value
GGCUAGAACUAGUGGAUCCCCCGGCGCCCGGCGGCUCGAGCCCGGGUAAGUGUACAUAGUCUGCAUGCCGCCGGGCGCCAUGCCUGCAGGUCGACUCUAGAAAACAUG,binding signal,[1],0.87 log2 enrichment (interaction score)
GGCUAGAACUAGUGGAUCCCCCGGCGCCCGGCGGCUCGAGCCCGGGUAAGUGUAUAUAGUCUGCAUGCCGCCGGGCGCCAUGCCUGCAGGUCGACUCUAGAAAACAUG,binding signal,[1],3.98 log2 enrichment (interaction score)
same,binding signal,[2],3.63 log2 enrichment (interaction score)
GGCUAGAACUAGUGGAUCCCCCGGCGCCCGGCGGCUCGAGCCCGGGUAAGUGUCAAUAGUCUGCAUGCCGCCGGGCGCCAUGCCUGCAGGUCGACUCUAGAAAACAUG,binding signal,[3],3.79 log2 enrichment (interaction score)
GGCUAGAACUAGUGGAUCCCCCGGCGCCCGGCGGCUCGAGCCCGGGUAAGUGUAAAUAGUCUGCAUGCCGCCGGGCGCCAUGCCUGCAGGUCGACUCUAGAAAACAUG,binding signal,[3],3.86 log2 enrichment (interaction score)
same,binding signal,[4],3.72 log2 enrichment (interaction score)
same,binding signal,[5],3.39 log2 enrichment (interaction score)
same,binding signal,[6],2.81 log2 enrichment (interaction score)
same,binding signal,[2],2.07 log2 enrichment (interaction score)
GGCUAGAACUAGUGGAUCCCCCGGCGCCCGGCGGCUCGAGCCCGGGUAAGUGUAAGUAGUCUGCAUGCCGCCGGGCGCCAUGCCUGCAGGUCGACUCUAGAAAACAUG,binding signal,[4],0.33 log2 enrichment (interaction score)
GGCUAGAACUAGUGGAUCCCCCGGCGCCCGGCGGCUCGAGCCCGGGUAAGUGUAAAUCGUCUGCAUGCCGCCGGGCGCCAUGCCUGCAGGUCGACUCUAGAAAACAUG,binding signal,[7],6.94 log2 enrichment (interaction score)
GGCUAGAACUAGUGGAUCCCCCGGCGCCCGGCGGCUCGAGCCCGGGUAAGUGUAAAUUGUCUGCAUGCCGCCGGGCGCCAUGCCUGCAGGUCGACUCUAGAAAACAUG,binding signal,[7],4.99 log2 enrichment (interaction score)
GGCUAGAACUAGUGGAUCCCCCGGCGCCCGGCGGCUCGAGCCCGGGUAAGCGUAAAUAGUCUGCAUGCCGCCGGGCGCCAUGCCUGCAGGUCGACUCUAGAAAACAUG,binding signal,[8],5.71 log2 enrichment (interaction score)
